Here are results for 17 compounds from PubChem BioAssay (NCI).

Among the test systems are T-47D breast; BT-549 breast; MDA-MB-435 melanoma; SW-620 colon; MCF7 breast; HCT-116 colon; HCC-2998 colon; KM12 colon.
Common to all, as to assay: NCI-60 one-dose screen, 48 h (100 = growth as untreated, 0 = no growth, -100 = all killed)
What all share (conditions): 10 µM unless noted

About 83,000 compounds went through this panel and 20% of them were active in at least one assay; those are over-represented in the sample as a whole.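 Values shown are percent growth following 48 h exposure of cells in 96-well plates to a single concentration of compound; below 10 was considered active.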 Unmarked numbers belong to inactive results. The source made the active and inactive calls.

In the case of `O=C(c1ccccc1)c1cc2ccccc2oc1=O`, the growth in the assay with T-47D breast is 85.5%; in the assay with BT-549 breast it was 89.8%; in the assay on MDA-MB-435 melanoma, 109%; in the assay on SW-620 colon, 113%; in the assay with MCF7 breast, 108%; in the assay with HCT-116 colon it was 99.4%. The growth in the assay with HCC-2998 colon was 118%; in the assay with KM12 colon, 92.3%.
For `O=C1/C(=C/c2ccccn2)CCc2ccccc21`, the growth is 84.9% in the assay on T-47D breast; 106% with BT-549 breast; 88.5% with MDA-MB-435 melanoma; 85.5% with SW-620 colon; 59.4% in the assay with MCF7 breast; 90.4% with HCT-116 colon. Further, the growth with HCC-2998 colon was 100%; in the assay on KM12 colon, 86.9%.
On to `C[n+]1ccccc1C[n+]1ccccc1`, for which the growth in the assay with T-47D breast was 105%; in the assay on BT-549 breast, 108%; in the assay on MDA-MB-435 melanoma, 115%; in the assay on SW-620 colon, 118%; with MCF7 breast, 92.3%; in the assay on HCT-116 colon, 107%. The growth in the assay with HCC-2998 colon is 110%; with KM12 colon, 103%.
For the compound `OCCOSCCO`, the growth was 110% in the assay on T-47D breast; 110% in the assay on BT-549 breast; 109% with MDA-MB-435 melanoma; 105% with SW-620 colon; 97.7% with MCF7 breast; 102% in the assay on HCT-116 colon. Besides, the growth was 111% in the assay on HCC-2998 colon and 112% in the assay with KM12 colon.
Regarding `Cc1oc2c(C)c3oc(=O)cc(C)c3cc2c1CCl`, the growth in the assay on T-47D breast is 53.9%; in the assay with BT-549 breast, 68.8%; with MDA-MB-435 melanoma, 63.4%; in the assay on SW-620 colon, 76.7%; in the assay with MCF7 breast, 49%; in the assay with HCT-116 colon, 71.1%. Besides, the growth was 98.8% with HCC-2998 colon and 90.1% in the assay on KM12 colon.
Take `CC(C)Nc1ccc(Nc2ccc(NC(C)C)cc2)cc1`: the growth is 31.9% in the assay on T-47D breast; 53.2% in the assay with BT-549 breast; 51.4% in the assay with MDA-MB-435 melanoma; 47.9% in the assay with SW-620 colon; 28.9% with MCF7 breast; 25.7% in the assay on HCT-116 colon. For the same compound, the growth with HCC-2998 colon was 61.2%; in the assay on KM12 colon it was 29.3%.
In the case of `Cc1ccc(/C=C2\CNC/C(=C\c3ccc(C)cc3)C2=O)cc1`, the growth with T-47D breast is 14%; in the assay with BT-549 breast, -72.2% (active); in the assay on MDA-MB-435 melanoma, -47.5% (active); in the assay with SW-620 colon, -44.1% (active); in the assay with MCF7 breast, 1.76% (active); in the assay with HCT-116 colon it was -60% (active). Also, the growth in the assay on HCC-2998 colon was -81.3% (active); in the assay with KM12 colon, -78.6% (active).
As for `NC(=S)N/N=C\c1nccc2c(N)cccc12`, the growth in the assay on T-47D breast was 11%; in the assay with BT-549 breast, 41%; in the assay on MDA-MB-435 melanoma it was 30.3%; in the assay on SW-620 colon, 37.2%; in the assay with MCF7 breast it was 22.1%; in the assay on HCT-116 colon it was 19.2%. The growth in the assay on HCC-2998 colon was 44.4%; in the assay on KM12 colon, 26.7%.
Consider `COc1cc(/C=C2\SC(=S)N(/C=C/c3nc4ccccc4[nH]c3=O)C2=O)cc(OC)c1OC`, for which the growth is 52.6% in the assay with T-47D breast; 80.8% in the assay with BT-549 breast; 81.9% with MDA-MB-435 melanoma; 91.2% in the assay with SW-620 colon; 82.1% in the assay on MCF7 breast; 78.8% in the assay on HCT-116 colon. The growth in the assay on HCC-2998 colon was 87.5%; in the assay with KM12 colon, 90.4%.
As for `Cc1nc([N+](=O)[O-])c(Sc2nncc(-c3ccccc3)n2)n1C`, the growth with T-47D breast is 15.3%; in the assay on BT-549 breast, 66.6%; in the assay on MDA-MB-435 melanoma it was 76.3%; in the assay with SW-620 colon it was 77.1%; in the assay on MCF7 breast it was 43.8%; in the assay with HCT-116 colon it was 53.2%. Also, the growth with HCC-2998 colon is 98.3%; in the assay on KM12 colon, 104%.
On to `Nc1ccc(Oc2ccccc2)c(Cl)c1`, for which the growth was 86.6% with T-47D breast; 97.6% with BT-549 breast; 93.6% in the assay on MDA-MB-435 melanoma; 107% in the assay with SW-620 colon; 95.6% in the assay with MCF7 breast; 79.3% with HCT-116 colon. Besides, the figures for the growth with HCC-2998 colon and in the assay with KM12 colon were 113% and 104%, respectively.
With `CN(C)CCSC1=Nc2ccc(Cl)cc2C(c2ccccc2Cl)N(C)C1` (stereo unspecified), the growth in the assay with T-47D breast is 57.9%; in the assay with BT-549 breast, 76.4%; in the assay on MDA-MB-435 melanoma it was 62.2%; in the assay on SW-620 colon it was 87.4%; with MCF7 breast, 27.8%; with HCT-116 colon, 65.1%. Also, the growth is 81% in the assay with HCC-2998 colon and 61.6% in the assay with KM12 colon.
Consider `OC(c1cc(-c2ccc(Cl)cc2)nc2c(Cl)cccc12)C1CCCCN1` (stereo unspecified), for which the growth is -82.9% (active) in the assay on T-47D breast; 73.6% in the assay on BT-549 breast; -78.8% (active) in the assay on MDA-MB-435 melanoma; -86.2% (active) with SW-620 colon; -88.7% (active) in the assay with MCF7 breast; -28.8% (active) in the assay on HCT-116 colon. Further, the growth was -68.9% (active) with HCC-2998 colon and -89% (active) in the assay with KM12 colon.
As to `Cc1cc(=O)oc2cc(O)cc(O)c12`, the growth was 90.5% with T-47D breast; 101% with BT-549 breast; 94.7% with MDA-MB-435 melanoma; 92% in the assay on SW-620 colon; 98% in the assay on MCF7 breast; 90.5% in the assay with HCT-116 colon. Besides, the growth in the assay with HCC-2998 colon and with KM12 colon was 111% in each case.
For `Nc1ccc(-c2ccc(N)c(S(=O)(=O)O)c2)cc1S(=O)(=O)O`, the growth in the assay with T-47D breast is 106%; in the assay with BT-549 breast, 113%; in the assay with MDA-MB-435 melanoma, 115%; in the assay on SW-620 colon it was 107%; with MCF7 breast it was 104%; in the assay with HCT-116 colon, 107%. In addition, the growth in the assay with HCC-2998 colon is 113%; in the assay with KM12 colon, 103%.
`CCN(CC)CCNc1ccc([N+](=O)[O-])c2sc3ccccc3c(=O)c12`: the growth is 45.5% with T-47D breast; 72% in the assay on BT-549 breast; 18.4% with MDA-MB-435 melanoma; -5.78% (active) in the assay with SW-620 colon; 8.95% (active) in the assay with MCF7 breast; 17.9% with HCT-116 colon. Further, the growth was 36.6% with HCC-2998 colon and 22.9% with KM12 colon.
On to `CC1(C)OC2C(COC(c3ccccc3)(c3ccccc3)c3ccccc3)OC(c3c[nH]c4c(N)ncnc34)C2O1` (stereo unspecified), for which the growth is 43.2% in the assay on T-47D breast; 77.5% in the assay on BT-549 breast; 62.4% in the assay on MDA-MB-435 melanoma; 63.9% in the assay with SW-620 colon; 35% with MCF7 breast; 46.7% in the assay with HCT-116 colon. Moreover, the growth is 85.7% in the assay with HCC-2998 colon and 50.3% with KM12 colon.
